# Source: PubChem BioAssay AID777 (Sanford-Burnham Center for Chemical Genomics, 2007)
# In all, about 96,000 compounds went through this assay and about 19,000 (20%) were called active. The list is a sample of the results. Unmarked numbers belong to inactive results.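 The calls were made as follows: active = blocking of liver enzyme CYP2C9 beyond about 50% at 5 µM (limit read from the data); inactive = the rest.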
# Target: Cytochrome P450 2C9 (Homo sapiens) (UniProt P11712)
# Assay: blockers of cytochrome P450 2C9 activity – biochemical, luminescence, ADME assay, primary screen (AID 777)
# Settings: CYP2C9 Supersomes, luciferin-H conversion, at 5 µM, active compounds read high
# Cytochrome P450 2C9 (Homo sapiens), sequence (P11712 whole entry, looked up): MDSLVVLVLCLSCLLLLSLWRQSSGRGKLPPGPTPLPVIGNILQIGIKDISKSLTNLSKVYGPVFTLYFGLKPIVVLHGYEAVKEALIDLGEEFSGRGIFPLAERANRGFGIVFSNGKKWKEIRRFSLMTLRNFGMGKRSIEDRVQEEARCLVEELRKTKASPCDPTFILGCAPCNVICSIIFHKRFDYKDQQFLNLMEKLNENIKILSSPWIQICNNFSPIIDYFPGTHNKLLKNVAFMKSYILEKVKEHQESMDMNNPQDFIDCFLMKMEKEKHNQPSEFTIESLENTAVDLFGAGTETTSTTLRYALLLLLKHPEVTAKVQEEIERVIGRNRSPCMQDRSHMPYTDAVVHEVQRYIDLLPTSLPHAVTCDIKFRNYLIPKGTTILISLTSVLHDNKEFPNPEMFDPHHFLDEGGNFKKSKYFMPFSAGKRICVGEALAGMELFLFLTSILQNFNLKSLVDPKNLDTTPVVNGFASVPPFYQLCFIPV
row,Compound,inhibition
1,CCOC(=O)c1cc2occc2n1CC(=O)NC1CCC(C)CC1 (stereo unspecified),22%
2,CN(C)c1ccc(NC(=S)N(CCc2ccccc2)C2CC(=O)N(c3c(Cl)cccc3Cl)C2=O)cc1 (stereo unspecified),17%
3,O=C(Nc1ccccc1F)c1cc(S(=O)(=O)N2CCCCC2)cs1,75.6% (active)
4,CC(=O)Nc1cccc(-c2cnc3ccccc3n2)c1,49.7%
5,Clc1ccc(C=NC23CN4CN(CN(C4)C2)C3)cc1,1.1%
6,CCCn1c(C(Cc2ccccc2)NC(=O)COC)nc2ccccc21 (stereo unspecified),74.5% (active)
7,O=C(CCCOc1ccccc1)NCc1ccco1,18.1%
8,CCN(CC(=O)NC1CCS(=O)(=O)C1)c1nc(-c2cccnc2)nc2ccccc12 (stereo unspecified),3.9%
9,O=C(c1ccccn1)c1ncc(C(F)(F)F)cc1Cl,11.2%
10,O=[N+]([O-])c1ccccc1NCc1ccc(Cl)cc1,18%
11,Cc1ccc(CNC(=O)C2CCCN(S(C)(=O)=O)C2)cc1 (stereo unspecified),-3.4%
12,C=CCOc1ccc(Cl)cc1CNCCCN1CCOCC1,9.4%
13,O=C(c1ccco1)N1CCN(C(=O)c2ccc(COc3ccc(F)cc3)o2)CC1,33.7%
14,C=CCNC(=O)CSc1nc2sc(C)c(C)c2c(=O)[nH]1,58.1% (active)
15,CCOC(=O)Cc1csc(NC(=O)CSc2nc(C)cc(=O)[nH]2)n1,23.2%
16,CCOC(=O)c1cc(C)sc1NC(=O)C1CCC1,42.3%
17,O=C(NCc1ccc2c(c1)OCO2)c1cc2c(s1)CS(=O)(=O)C2,25%
18,CN1CCN(S(=O)(=O)c2ccc(N3CCN(S(=O)(=O)c4cccs4)CC3)nc2)CC1,49.3%
19,Cc1cc(C)c(S(=O)(=O)N2C=CC(C(F)(F)F)=NCC2)c(C)c1,13.2%
20,CCOC(=O)n1c(SCC(=O)N(CC)CC)nc2ccccc21,30.9%
21,O=C1c2cccc3cc(Br)cc(c23)C(=O)N1Nc1ccccc1,-74%
22,CC(=NCc1ccc2c(c1)OCO2)C1=C(O)c2ccccc2C1=O,28.1%

row,Compound,inhibition
1,O=C(CSc1nnc2scc(-c3ccc(F)cc3)n12)NCc1ccco1,55% (active)
2,Cc1nc(NC(=O)CCC(=O)O)sc1C(=O)N(C)C,24.5%
3,O=C(COc1ccc(Cl)cc1)NCCC1=CCCCC1,40.4%
4,CCCNC(=O)C1CC(=O)N(c2ccc(OCC(=O)Nc3cccc(C)c3C)cc2)C1 (stereo unspecified),22.1%
5,O=C(Nc1cnn(Cc2ccc(Cl)cc2)c1)C1CCCC1,56.1% (active)
6,CCN(CC(=O)Nc1ccc2c(c1)OCCO2)Cc1cc(=O)oc2cc(C)c(C)cc12,93% (active)
7,O=C(NNC(=O)c1cccnc1)Nc1ccccc1,-10.1%
8,CC(=O)c1cc2c(cc1NC(=O)CN1CCCCCC1)OCO2,0.4%
9,CSc1ccc(C#N)cc1NC(=O)c1cccc(Cl)c1,18.2%
10,CCOc1cccc(-n2nnnc2-c2ccc(OC)cc2)c1,91.4% (active)
11,CC(C)Nc1ncnc2c1nnn2Cc1ccccc1,-0.4%
12,Cc1cc2nc(C)n(CCCNC(=O)Nc3ccccc3)c2cc1C,44.6%
13,Cc1cccc(C)c1NC(=O)c1ccc(CN2CCc3ccccc3C2)cc1,-5.8%
14,CS(=O)(=O)N(CC(=O)Nc1ccc(F)cc1F)c1cccc([N+](=O)[O-])c1,13.3%
15,Oc1ccccc1/C=N/n1c(-c2cccs2)n[nH]c1=S,0.5%
16,O=C(Nc1ccc2nc3n(c(=O)c2c1)CCCCC3)c1ccccc1Cl,41.7%
17,CC(CNC(=O)c1ccc(Br)o1)NC(=O)c1ccc(Br)o1 (stereo unspecified),25.6%
18,CCOC(=O)c1sc(NC(=O)CSc2nc(C)cc(C(F)(F)F)n2)c(C#N)c1C,24.8%
19,S=c1[nH]nc(CSCc2ccc(Cl)cc2Cl)n1-c1ccccc1,76.5% (active)
20,Cc1ccc(-c2cc(C(=O)Nc3nn[nH]n3)c3ccccc3n2)c(C)c1,23.9%
21,COc1ccccc1Cc1nc(-c2ccc(C)cc2)no1,7.1%
22,CN(C)CCNC(=O)C(C(=O)c1ccccc1)n1ccccc1=O (stereo unspecified),-3.6%

row,Compound,inhibition
1,CC1(C)C2CCC1(C)C(OC(=O)CCn1ccnc1)C2 (stereo unspecified),95.6% (active)
2,CC(C)c1ccc(OCC(O)Cn2cnc3ccccc32)cc1 (stereo unspecified),8.1%
3,CCOC(=O)CCc1c(C)c2ccc(OCc3nn[nH]n3)c(C)c2oc1=O,86.3% (active)
4,Brc1ccc(/C=N/N2CCN(C3c4ccccc4-c4ccccc43)CC2)s1,25.4%
5,Cc1cc(-c2ccccc2)n2nc(C)c(-c3ccccc3)c2n1,-9.3%
6,COc1ccc(O)c(C=Nc2cc(C)on2)c1,-5.4%
7,CCOc1cc(C)c(Cl)cc1S(=O)(=O)n1nnc2ccccc21,39.1%
8,COc1ccc(C2C(C(=O)Nc3ccccc3OC)=C(C)Nc3nnnn32)c(OC)c1 (stereo unspecified),31.8%
9,CCN(CC)C(=O)CSc1nnc(CNc2ccc(F)cc2)n1Cc1ccco1,-8.3%
10,FC(F)(F)c1cc(-c2ccco2)nc(NCc2ccc(Cl)cc2)n1,97.5% (active)
11,COc1cc(Br)cc(/C=N/c2ncn[nH]2)c1O,1%
12,COc1ccc(OCc2ccc(-c3nc4ccccc4c(=O)n3N)o2)cc1,45.5%
13,NC(=O)c1ncc(C(F)(F)F)cc1Oc1ccc(F)cc1,7.9%
14,CCCc1nc2ccccc2c(=O)n1/N=C/c1ccc(O)c(O)c1,85.3% (active)
15,O=C(c1ccccc1)c1cccn1CC(=O)N1CCN(c2ccc(F)cc2)CC1,-62.9%
16,COc1ccccc1N(C)S(=O)(=O)c1ccc(C(=O)N2CCC(C(N)=O)CC2)cc1,53.8% (active)
17,O=C(/C=C/Sc1ncn[nH]1)c1ccc(Cl)cc1,10.9%
18,OCCNc1nc2ccccc2n1-c1ncnc2sc3c(c12)CCC3,16.9%
19,CN1CCN(Cc2c(O)ccc3c2oc(=O)c2ccccc23)CC1,-22.3%
20,O=C(Nc1ccc(Br)cc1)C1CCC(=O)N1Cc1ccccc1Cl (stereo unspecified),89.5% (active)
21,CCC(=O)c1c[nH]c(C(=O)NCC2CCCO2)c1 (stereo unspecified),-7%
22,Cc1nc(Cl)c2oc3ccccc3c2n1,9%
